# Source: PubChem (National Center for Advancing Translational Sciences (NCATS))
# In the library only some 1.7% were active in any assay of this set; here they are far more common.
# GLP1R ag: qHTS of GLP-1 Receptor Agonists; Glucagon-like peptide 1 receptor (Homo sapiens), P43220; HEK293 GLP-1R CRE-luciferase, luminescence, 4-6 h; cells express a hypersensitive GLP-1R form; Potency, µM (titrated, usually from 45.6 µM), for inactives: at the highest dose activation, usual class: activators; 380,000 tested, 0.007% active; also: % of control where 0% means no effect
# GLP1R inv ag: qHTS of GLP-1 Receptor Inverse Agonists (Inhibition Mode) | Potency, µM (titrated, usually from 38.3 µM), without a hit: at the highest dose activity change, negative = inhibition, most hits filed as inhibitors | 410,000 tested, 1.6% active | HEK293 GLP-1R CRE-luciferase, luminescence, 24 h; GLP-1R form is constitutively active | AID 624417, 2012 | Glucagon-like peptide 1 receptor (Homo sapiens), P43220; also: % is scaled to controls: 0 for no effect and ±100 for the full control effect; nearly all actives have a fitted effect of over 55% in size
#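 Readout was luciferase luminescence, measured 12 min after detection reagent at room temperature. Beforehand, GLP-1R reporter HEK293 cells had sat 12 h, then received compounds for 24 hr at 37 deg C.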
# GLP1R cytotox: qHTS of GLP-1 Receptor Inverse Agonists: Cytotox Screen; 410,000 tested, 0.13% active; Potency, µM (top dose mostly 38.3 µM), without a hit: top-dose activity change, negative = inhibition, actives largely listed as inhibitors; AID 624418, 2012; HEK293 cAMP-luciferase reporter cells, luminescence, 24 h;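 also: loss of luciferase light is scored as toxicity; % is scaled to controls: 0 for no effect and ±100 for the full control effect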
#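 Cells in DMEM/10% Nu serum/1% pen-strep, 1536-well format. Pre-incubated 12 h, dosed with 23 nL compound, incubated a further 24 h. Luciferase detection, 12 min at room temp, luminescence.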
# RGS4 inh: Inhibitors of Regulator of G Protein Signaling (RGS) 4: qHTS; Regulator of G-protein signaling 4 (Homo sapiens), P49798; Transcreener GDP fluorescence polarization, RGS4-accelerated GTP hydrolysis; Potency, µM (series often up to 114 µM), for inactives: at the top dose activity change, negative = inhibition, most hits filed as inhibitors; 390,000 tested, 0.039% active; AID 504845, 2011; also: % is scaled to controls: 0 for no effect and ±100 for the full control effect; nearly all actives have a fitted effect of over 75% in size
#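 MLSMR compounds (23 nl, pin-transferred) preincubated 10 min at room temperature with a 500nM (2x) first reagent, then RGS4 at 900nM (2x) plus Transcreener GDP mix added; fluorescence polarization (620/688 nm) read before and after 90 min at 30 °C.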
# PTHR1 agonist: qHTS for PTHR1 Agonists: Primary Screen. Potency, µM (titrated, usually from 115 µM), for inactives: at the top dose activation, hits mostly activators. AID 743266, 2014. HEK293 GP2 PTHR1 cells, GloSensor cAMP luminescence, 1 h. 410,000 tested, 0.075% active. Parathyroid hormone/parathyroid hormone-related peptide receptor (Homo sapiens), Q03431; also: nearly all actives have a fitted effect of over 55% in size
# Target sequence (Q03431 whole entry, looked up): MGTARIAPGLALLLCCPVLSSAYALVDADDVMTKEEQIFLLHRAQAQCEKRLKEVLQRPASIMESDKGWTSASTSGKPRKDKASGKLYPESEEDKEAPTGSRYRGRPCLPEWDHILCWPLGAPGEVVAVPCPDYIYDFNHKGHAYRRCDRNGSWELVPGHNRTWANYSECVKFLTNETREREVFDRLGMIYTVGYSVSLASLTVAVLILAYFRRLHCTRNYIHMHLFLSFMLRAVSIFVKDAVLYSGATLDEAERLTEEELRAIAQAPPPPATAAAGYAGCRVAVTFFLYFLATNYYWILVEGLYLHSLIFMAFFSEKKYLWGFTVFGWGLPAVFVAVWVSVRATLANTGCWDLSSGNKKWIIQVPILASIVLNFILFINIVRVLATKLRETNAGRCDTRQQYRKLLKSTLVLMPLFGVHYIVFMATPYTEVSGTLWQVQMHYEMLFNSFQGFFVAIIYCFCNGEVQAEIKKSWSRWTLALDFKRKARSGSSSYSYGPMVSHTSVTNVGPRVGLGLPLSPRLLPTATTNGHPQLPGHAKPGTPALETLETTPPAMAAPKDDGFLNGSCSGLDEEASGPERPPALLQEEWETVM
#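 HEK-293-derived GP2 cells expressing PTHR1 and a GloSensor cAMP reporter, 3,000/well, plated overnight, given luciferin plus IBMX (each 0.5 mM as added) for 1 h at 37 °C, then compound for 1 h at 37 °C. Luminescence was read after 15 min at room temperature.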
# The depositor's hits bear a star; i = inactive; ? = inconclusive; . = not tested or not shown; ! = a repeat was not active; [ ] = dose if it differs, or a comment. Calls follow the shape of the dose curve; as a rule, active = well fitted curve in the direction sought with a large enough effect; inconclusive = small, poorly fitted or top-dose-only effect, or another doubt; inactive = no such curve, though single readings can be large; an effect the other way counts as inactive or inconclusive. Potency is read from the fitted curve at half-maximal effect.
SMILES,GLP1R ag,GLP1R inv ag,GLP1R cytotox,RGS4 inh,PTHR1 agonist
CCOc1ccc(NS(=O)(=O)c2cccc(C(=O)NCC3(N(C)C)CCCCC3)c2)cc1,1%,10µM*,-11%,-20%,-1%
Cc1ccc(CNC(=O)c2ccc3c(c2)nc(C)n3-c2cc(C)cc(C)c2)cc1,.,?,-5%,7%,-41%
Cc1ccc(C(C)C)cc1OCCOCCN1CCCC1,-2%,7.9µM*,-8%,-3%,i
COC(=O)c1ccccc1NC(=O)Cc1nc(-c2ccc(OC)cc2)no1,.,-9%,-3%,18%,50µM*
CC(C)=C1CCC(C)CC1=NNC(N)=S (stereo not given),5%,?,?,-43%,-20%
OCCN(CCO)c1ccc(C(c2ccccc2Cl)c2ccc(N(CCO)CCO)cc2Cl)c(Cl)c1,-5%,5µM*,?,-24%,-10%
COc1ccc(NC(=O)CSc2ncc(-c3ccc(Cl)cc3)[nH]2)cc1OC,.,-16%,4%,-10%,-50%
Cc1ccc(Cl)cc1N1CCN(C(=O)COc2cc(=O)n(C)c3ccccc23)CC1,-2%,-1%,0%,8%,-46%
O=C(NCCCN1CCN(c2ccccc2F)CC1)C1COc2ccccc2C1 (stereo not given),.,-19%,-6%,15%,i
O=C(Nc1ccccc1)c1ccccc1Oc1ccc(C(F)(F)F)cc1[N+](=O)[O-],-8%,?,16%,13%,i
OC[C@H]1O[C@@H](n2cnc3c2NC=NC[C@H]3O)C[C@@H]1O,-4%,.,.,.,.
CC1Cc2ccccc2N1C(=S)NC(=O)c1cccc(Br)c1 (stereo not given),5%,?,?,-54%,i
CCOc1ccccc1CNC(=O)c1ccc(N2Cc3ccccc3Oc3ncccc32)s1,.,4%,-4%,-37%,i
CCc1cccc(CC)c1NC(=S)NCCc1c(C)[nH]c2ccccc12,3%,10µM*,?,15%,-14%
CCCCSc1nnc2c(n1)OC(c1ccc(C)s1)Nc1ccccc1-2 (stereo not given),.,10%,1%,-5%,-29%
O=C(/C(=C/c1ccc(Cl)cc1)c1nc2ccccc2[nH]1)c1cccs1,-8%,4.5µM*,?,-32%,-94%
CC1CCc2c(sc3nc(C4CC4)nc(N4CCN(C(=O)c5ccco5)CC4)c23)C1 (stereo not given),-4%,5.6µM*,?,?,-34%
CCc1ccc(NC(=O)Cc2cn(C)c3ccccc23)cc1,10%,10µM*,10%,-52%,?
O=C(NC12CC3CC(CC(C3)C1)C2)c1cc(F)c(F)cc1Cl,-3%,10µM*,-1%,?,-38%
CC(C)n1cc(/C=N/Nc2ccc(C(=O)O)cc2)c2ccccc21,-5%,-48%,3%,-26%,-6%
CCN(CC)c1ccc(NC(=O)CN2CCN(S(=O)(=O)c3ccc(C(C)C)cc3)CC2)cc1,.,?,8%,1%,i
COc1cc(NC(=O)CCN2CC(C)OC(C)C2)cc(OC)c1 (stereo not given),-23%,-2%,-6%,16%,i
O=C1C2C3CCCC3=C3CCCC3C2C(=O)N1c1cccc(Cl)c1 (stereo not given),-2%,3.5µM*,2%,-9%,-6%[57.5 µM]
Cc1cc(Cl)ccc1N(CC(=O)N(C)Cc1ccccc1)S(C)(=O)=O,7%,-23%,-2%,.,-2%
CC(=O)c1ccc(N2C(=O)N(Cc3cccc(C(F)(F)F)c3)c3ccccc3S2(=O)=O)cc1,-11%,10µM*,-10%,-13%,i
SMILES,GLP1R ag,GLP1R inv ag,GLP1R cytotox,RGS4 inh,PTHR1 agonist
COc1ccc(CCNC(=O)c2ccc3c(c2)N(Cc2ccc(F)cc2)C(=O)c2ccccc2S3(=O)=O)cc1OC,.,-3%,-24%,-33%,28%
O=C1[C@H]2[C@@H](c3ccc(C(F)(F)F)cc3)N[C@]3(CCCN(Cc4ccc(F)cc4)C3=O)[C@H]2C(=O)N1Cc1ccccc1,-6%,8.9µM*,?,.,-33%
NC(N)=N/N=C/c1cccc(Cl)c1Cl,0%,10µM*,?,-2%,-8%
Cn1c(CN2CCCC2)nc2cc(NS(=O)(=O)c3ccc(Cl)cc3)ccc21,-2%,4µM*,17%,1%,-9%[57.5 µM]
CCn1c(SCC(=O)c2cc(C)n(-c3ccc(C(=O)OC)cc3)c2C)nnc1-c1cccnc1,-2%,11µM*,-14%,?,-24%
CC(=O)C1=C(O)C(=O)N(c2cc(C(C)(C)C)on2)C1c1ccc(Br)cc1 (stereo not given),3%,8.9µM*,0%,-23%,-60%
Cc1ccc(Cc2c(-c3ccc(C)cc3)nc3ccc(Cl)cn23)cc1,-3%,10µM*,-4%,.,i
Cc1ccc(NC2=Nc3ccccc3CS2)cc1,-18%,6.3µM*,-10%,-22%,-17%[57.5 µM]
O=C(CCNS(=O)(=O)c1ccccc1C(F)(F)F)NCCCN1CCOCC1,1%,11%,-2%,27%,-1%
Cc1ccccc1S(=O)(=O)N1[C@@H](c2ccc(Br)cc2)C(C(=O)O)=CC[C@H]1c1ccc(Cl)cc1,-5%,?,-10%,-22%,-9%
CN1CCCC1(C)C(=O)NCc1ccc(F)cc1Cl (stereo not given),-5%,16%,3%,.,-23%
CCc1ccc(-n2nc(C)c3c(C(=O)Nc4cccc(C(F)(F)F)c4)cc(C)nc32)cc1,.,2.2µM*,-27%,-13%,-43%
O=C(OCc1nnc(-c2ccccc2)o1)c1ccc(-n2cnnn2)cc1,14%,-6%,-1%,18%,28%
CCOc1ccc(C(C(=O)NCC2CCCO2)N(C(=O)c2snc(C(N)=O)c2N)c2ccc(F)cc2)cc1 (stereo not given),3%,-24%,1%,12%,i
CCn1nc(-c2ccccc2C)nc2c(=O)n(C)c(=O)nc1-2,.,.,.,-40%,.
O=C(Nc1ccccc1)c1ccc2c(c1)CCN2S(=O)(=O)c1ccccc1,-9%,?,0%,16%,-10%
Cc1ccc(Nc2c(-c3ccccc3O)nc3cnccn23)cc1,15%,?,?,23%,-27%
COc1ccc(-c2sc3ccc(OC)cc3c2-c2ccc(OCCN3CCOCC3)cc2)cc1,-2%,10µM*,8%,13%,-2%
